For test [1], the system named is XIP peptide (Xip251-270) binding. The experiment in a line: XIP fragment 251-270 binding compounds – biochemical, small-molecule microarray, fluorescence 635/667 nm, 0.1 µg/mL protein, primary screen (AID 1182). The settings on record: fluorescent protein binding, 635 nm, higher = more signal, called active from +8 up or from −8 down.
For test [2], the system named is XIP peptide (Xip251-270). The experiment in a line: compounds binding XIP fragment 251-270 – biochemical, small-molecule microarray, fluorescence 635/667 nm, 0.5 µg/mL protein, primary screen (AID 1183). The settings on record: fluorescence 635 nm, higher = more signal.
Test [3] in a line: blood-stage malaria parasite viability loss – strain 3D7, DAPI fluorescence, 100 nL, primary screen (AID 1184).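 Also: parasites grown inside human red blood cells in medium with human serum.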 Conditions: P. falciparum 3D7 growth, 3 d, higher = more signal.
Test [4] deals with Homeobox protein Hox-A13 (Mus musculus) (UniProt Q62424). The experiment in a line: disruptors of Hoxa13 oligonucleotide interaction – biochemical, fluorescence polarization, labeled oligonucleotide, primary screen (AID 1185). Conditions: Hoxa13:DNA binding, 15 min, higher = more signal, called active from +8 up or from −8 down. In general terms: In fluorescence polarisation assays a small probe gives low polarisation when free and higher when bound to something large.
Sequence of Homeobox protein Hox-A13 (Mus musculus) (Q62424 whole entry, looked up): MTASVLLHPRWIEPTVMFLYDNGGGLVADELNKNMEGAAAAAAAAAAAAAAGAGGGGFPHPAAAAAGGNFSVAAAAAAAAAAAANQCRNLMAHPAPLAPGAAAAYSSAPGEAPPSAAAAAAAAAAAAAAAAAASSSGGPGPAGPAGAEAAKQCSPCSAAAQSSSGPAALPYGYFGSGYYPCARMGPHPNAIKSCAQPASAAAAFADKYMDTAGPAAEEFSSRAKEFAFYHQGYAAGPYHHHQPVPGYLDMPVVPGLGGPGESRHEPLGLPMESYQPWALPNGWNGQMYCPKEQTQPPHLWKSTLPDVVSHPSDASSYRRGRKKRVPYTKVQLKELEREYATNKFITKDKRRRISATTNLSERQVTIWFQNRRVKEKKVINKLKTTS

Test [5] in a line: blockers of DNA damage checkpoint Chk1 activation – imaging, HeLa, hydroxyurea, phospho-Chk1 antibody, percent positive cells, primary screen (AID 1186). The settings on record: hydroxyurea-induced phospho-Chk1 immunofluorescence imaging, higher = more signal.
Test [6] can be described thus: blockers of DNA damage checkpoint Chk1 activation – imaging, HeLa, hydroxyurea, phospho-Chk1 nuclear intensity, primary screen (AID 1187). Conditions: hydroxyurea-induced phospho-Chk1 immunofluorescence imaging, higher = more signal.

The source made the active and inactive calls. Unless noted, no rule for the calls is given here.

Turning to `COc1ccc(C#Cc2ccc3c(c2)[C@]2(C(=O)N3)[C@H](c3ccc(OCCO)cc3)N3[C@H](c4ccccc4)[C@H](c4ccccc4)OC(=O)[C@H]3[C@@H]2C(=O)O)cc1`, the composite z-score was -0.436 (inactive) in test [1] and 0.327 in test [2]. The z-score was -1.31 in test [3], -5.36 (inactive) in test [4], 0.36 (inactive) in test [5] and 0.273 (inactive) in test [6].
For `C=C(C(=O)CC[C@@H](OC(C)=O)c1cccc(OCCO)c1)C(C)C`, the composite z-score in test [1] was 0.723 (inactive); in test [2], 0.436. For the same compound, the z-score in test [3] was -1.01; in test [4] it was -4.41 (inactive); in test [5], -0.0088 (inactive); in test [6] it was 0.158 (inactive).
As for `CCOC(=O)C1=CCC(c2cc3ccccc3[nH]2)N(S(=O)(=O)c2ccccc2[N+](=O)[O-])C1` (configuration not stated), the composite z-score in test [1] is -0.212 (inactive); in test [2], 0.817. Moreover, the z-score was -0.65 in test [3], -1.5 (inactive) in test [4], -0.285 (inactive) in test [5] and -0.518 (inactive) in test [6].
Turning to `C[C@@H](OCc1ccccc1)C1NC(=O)[C@@]23C(=O)N[C@@H](Cc4ccccc4)C2[C@H](C)[C@@]2(C)O[C@H]2C3/C=C/C/C=C\CNC(=O)[C@H](Cc2ccccc2)NC1=O` (some centres not stated), the composite z-score in test [1] was -0.0678 (inactive); in test [2], -0.0412. For the same compound, the z-score in test [3] is -2.45; in test [4], -5.7 (inactive); in test [5] it was 0.0781 (inactive); in test [6], 0.544 (inactive).
In the case of `COC(=O)[C@@]1(Cc2ccccc2CN=[N+]=[N-])COC(c2ccc(OCCCO)cc2)=N1`, the composite z-score is 1.31 (inactive) in test [1] and 0.871 in test [2]. Moreover, the z-score in test [3] is -1.3; in test [4], -4.77 (inactive); in test [5], -0.184 (inactive); in test [6], 0.0494 (inactive).
For `C=CCN1C(=O)[C@]2(O[C@H](CCO)[C@@H]([Si](C)(C)c3ccc(OC)cc3)[C@@H]2C)c2ccccc21`, the composite z-score in test [1] was 0.0965 (inactive); in test [2], 0.193. In addition, the z-score in test [3] is -2.31; in test [4] it was -6.69 (inactive); in test [5] it was -1.17 (inactive); in test [6] it was -1.58 (inactive).
On to `O=C1c2ccccc2[C@](Cc2ccccc2I)(C(=O)O)[C@H](c2ccc(CO)cc2)N1Cc1ccccc1`, for which the results for the composite z-score in test [1] and in test [2] were 0.947 (inactive) and 0.754, respectively. The z-score in test [3] is 0.387; in test [4] it was -4.44 (inactive); in test [5], -0.422 (inactive); in test [6], -0.204 (inactive).
Regarding `O=C(NCC(F)(F)F)[C@@H]1c2ccccc2C(=O)N(CC23CC4CC(CC(C4)C2)C3)[C@H]1c1ccc(CO)cc1`, the values for the composite z-score in test [1] and in test [2] were 0.35 (inactive) and 0.586, respectively. Further, the z-score is -2.24 in test [3], -4.02 (inactive) in test [4], -0.254 (inactive) in test [5] and -0.371 (inactive) in test [6].
`[N-]=[N+]=NCc1ccccc1[C@H]1OC(c2ccc(OCCCO)cc2)=N[C@@]1(Cc1ccccc1)C(=O)N1CCOCC1`: the figures for the composite z-score in test [1] and in test [2] were 0.0472 (inactive) and 0.667, respectively. Also, the z-score in test [3] was -2.62; in test [4] it was -3.37 (inactive); in test [5], -0.11 (inactive); in test [6], -0.185 (inactive).
In the case of `CC(C)CNC(=O)[C@@H]1c2ccccc2C(=O)N(C(C)C)[C@H]1c1ccc(CO)cc1`, the composite z-score was -0.885 (inactive) in test [1] and 0.93 in test [2]. Besides, the z-score in test [3] was 0.643; in test [4], -0.0386 (inactive); in test [5], -0.586 (inactive); in test [6], -0.784 (inactive).
In the case of `O=C1O[C@@H](c2ccccc2)[C@@H](c2ccccc2)N2[C@@H](c3ccc(O)cc3)[C@]3(C(=O)Nc4ccc(C#CC5=CCCCC5)cc43)[C@@H](C(=O)N3CCCCCCC3)[C@H]12`, the composite z-score in test [1] was 1.52 (inactive); in test [2], 0.816. Besides, the z-score in test [3] is -1.99; in test [4], 4.91 (inactive); in test [5], -0.434 (inactive); in test [6], -0.686 (inactive).
For the compound `COCCOC(=O)N1C(=O)[C@@]2(c3cc(C#Cc4ccc(OC)cc4)ccc31)[C@H](c1ccc(OCCO)cc1)N1[C@H](c3ccccc3)[C@H](c3ccccc3)OC(=O)[C@H]1[C@@H]2C(=O)N1CCCCCCC1`, the composite z-score in test [1] was 0.92 (inactive); in test [2], 0.768. Besides, the z-score in test [3] was -2.09; in test [4], -15.8 (active); in test [5] it was -0.318 (inactive); in test [6] it was -0.217 (inactive).
As to `O=C1C2C=CC(C(O)c3ccc([N+](=O)[O-])cc3)N(Nc3ccccc3)C2C(=O)N1c1ccccc1` (configuration not stated), the composite z-score in test [1] was 0.392 (inactive); in test [2], 0.467. The z-score in test [3] is 0.45; in test [4], -4.48 (inactive); in test [5] it was 0.226 (inactive); in test [6], -0.168 (inactive).
For the compound `CC(C)C[C@@H]1NC(=O)[C@@H]2C[C@H](C(=O)O)[C@H](c3ccc(O)cc3)N2C1=O`, the composite z-score was 1.84 (inactive) in test [1] and 0.705 in test [2]. Besides, the z-score in test [3] was -0.26; in test [4], -3.43 (inactive); in test [5], 0.873 (inactive); in test [6] it was 0.918 (inactive).
With `CC(C)[Si](C#CCCCC#N)(O[C@H](c1ccccc1)c1cn([C@H](C)c2ccccc2)nn1)C(C)C`, the composite z-score was -0.301 (inactive) in test [1] and 0.415 in test [2]. For the same compound, the z-score was -0.133 in test [3], -0.445 (inactive) in test [4], -0.228 (inactive) in test [5] and -0.174 (inactive) in test [6].
Take `C=C(COC)/C(=C/C[C@H](OC(=O)c1ccncc1)c1ccc(OCCO)cc1)c1cc(C(=O)OC)ccc1OC`: the composite z-score in test [1] is -0.202 (inactive); in test [2], 0.667. In addition, the z-score is -3.05 in test [3], -4.65 (inactive) in test [4], 0.203 (inactive) in test [5] and 0.159 (inactive) in test [6].
Turning to `C=C(CC1([C@@H](NP(=O)(c2ccccc2)c2ccccc2)[C@H]2C[C@@H]2CCN(C(=O)OCC)S(=O)(=O)c2ccc(C)cc2)CC1)c1ccccc1`, the composite z-score was 0.43 (inactive) in test [1] and 0.666 in test [2]. The z-score in test [3] was -1.75; in test [4], -2.18 (inactive); in test [5], -0.215 (inactive); in test [6], -0.0171 (inactive).
